Measurements: the supplement of paper PMC10849652
About 8,800 targets were measured; listed, in parts, are those with a hit and a random draw of the rest. About 0.5% of all pairs of compound and target were hits.

Key:
Test in all cases: log2 fold change, soluble protein after heating vs DMSO (PISA); higher = thermal stabilisation; K562 lysate, 10 uM; active = over 0.2 and 3.5 SD of the protein, either way, in both replicates (recomputed)
[1] = compound: C1=CC=C(C=C1)[C@H](COC2=CC3=C(C=C2)NC(=O)N3)NC(=O)C4=CC=CN(C4=O)CC5=CC(=C(C=C5)F)F
Procedure, shortened: (§1)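 Following dounce homogenisation of K562 pellets in PBS pH 7.4 with 1 mM MgCl2, crude extract at 1 mg/mL protein was incubated for 30 min with 10 μM compound. Aliquots were then heated for 3 min over 48°C-58°C and pooled, NP-40 was added to 0.5% at 4°C, and soluble protein was recovered as the supernatant at 21,000xg for 90 min. Channel-sum-equalised TMTpro 16plex LC-MS/MS quantified this protein. Each value, from duplicates, is a log-two fold change in thermal stability relative to solvent controls.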

[2] = compound: CC1=C(SC2=C1C(=N[C@H](C3=NN=C(N32)C)CC(=O)N)C4=CC=C(C=C4)Cl)C
Procedure, shortened: as §1

[3] = compound: CC1=C2C(=CC=C1)N=C(N(C2=O)C3=CC=CC=C3C)CN4C=NC5=C(N=CN=C54)N
Procedure, shortened: as §1

[4] = compound: Cc1sc2c(c1C)C(c1ccc(Cl)cc1)=N[C@@H](CC(=O)OC(C)(C)C)c1nnc(C)n1-2
Procedure, shortened: as §1

[5] = compound: c1ccc([C@@H]2C[C@H]2NC2CCNCC2)cc1
Procedure, shortened: as §1

Measured: log2 fold change

MARCHF6 (UniProt O60337)
inactive: [1] -0.269 | [2] -0.192 | [3] -0.107 | [4] -0.082 | [5] 0.029

KPNA4 (UniProt O00629)
Sequence of UniProt O00629 (O00629 whole entry, looked up): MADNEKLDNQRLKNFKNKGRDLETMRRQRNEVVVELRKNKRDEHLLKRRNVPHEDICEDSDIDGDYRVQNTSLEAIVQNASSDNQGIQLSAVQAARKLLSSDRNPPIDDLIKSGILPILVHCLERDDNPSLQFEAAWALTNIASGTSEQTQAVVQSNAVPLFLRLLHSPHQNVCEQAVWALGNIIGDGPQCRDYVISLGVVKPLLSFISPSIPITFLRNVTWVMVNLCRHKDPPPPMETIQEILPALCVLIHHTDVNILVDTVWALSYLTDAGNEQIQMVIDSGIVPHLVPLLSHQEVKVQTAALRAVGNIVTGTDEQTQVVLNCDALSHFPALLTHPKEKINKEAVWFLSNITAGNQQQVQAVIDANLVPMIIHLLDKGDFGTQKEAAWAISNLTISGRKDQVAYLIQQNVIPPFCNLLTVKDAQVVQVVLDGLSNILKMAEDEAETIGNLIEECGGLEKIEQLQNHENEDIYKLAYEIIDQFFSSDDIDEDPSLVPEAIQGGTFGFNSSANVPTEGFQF
inactive: [1] 0.06 | [2] -0.068 | [3] 0.044 | [4] 0.011 | [5] -0.169

MAP7D3 (UniProt Q8IWC1)
inactive: [1] 0.056 | [2] 0.057 | [3] -0.091 | [4] 0.015 | [5] -0.05

KIF4A (UniProt O95239)
inactive: [1] -0.042 | [2] 0.012 | [3] 0.035 | [4] 0.06 | [5] 0.005

MARK2 (UniProt E9PC69)
inactive: [1] 0.003 | [2] -0.004 | [3] 0.071 | [4] -0.043 | [5] 0.035

KMT2A isoform 3 (UniProt Q03164)
Sequence of UniProt Q03164 (Q03164 whole entry, looked up): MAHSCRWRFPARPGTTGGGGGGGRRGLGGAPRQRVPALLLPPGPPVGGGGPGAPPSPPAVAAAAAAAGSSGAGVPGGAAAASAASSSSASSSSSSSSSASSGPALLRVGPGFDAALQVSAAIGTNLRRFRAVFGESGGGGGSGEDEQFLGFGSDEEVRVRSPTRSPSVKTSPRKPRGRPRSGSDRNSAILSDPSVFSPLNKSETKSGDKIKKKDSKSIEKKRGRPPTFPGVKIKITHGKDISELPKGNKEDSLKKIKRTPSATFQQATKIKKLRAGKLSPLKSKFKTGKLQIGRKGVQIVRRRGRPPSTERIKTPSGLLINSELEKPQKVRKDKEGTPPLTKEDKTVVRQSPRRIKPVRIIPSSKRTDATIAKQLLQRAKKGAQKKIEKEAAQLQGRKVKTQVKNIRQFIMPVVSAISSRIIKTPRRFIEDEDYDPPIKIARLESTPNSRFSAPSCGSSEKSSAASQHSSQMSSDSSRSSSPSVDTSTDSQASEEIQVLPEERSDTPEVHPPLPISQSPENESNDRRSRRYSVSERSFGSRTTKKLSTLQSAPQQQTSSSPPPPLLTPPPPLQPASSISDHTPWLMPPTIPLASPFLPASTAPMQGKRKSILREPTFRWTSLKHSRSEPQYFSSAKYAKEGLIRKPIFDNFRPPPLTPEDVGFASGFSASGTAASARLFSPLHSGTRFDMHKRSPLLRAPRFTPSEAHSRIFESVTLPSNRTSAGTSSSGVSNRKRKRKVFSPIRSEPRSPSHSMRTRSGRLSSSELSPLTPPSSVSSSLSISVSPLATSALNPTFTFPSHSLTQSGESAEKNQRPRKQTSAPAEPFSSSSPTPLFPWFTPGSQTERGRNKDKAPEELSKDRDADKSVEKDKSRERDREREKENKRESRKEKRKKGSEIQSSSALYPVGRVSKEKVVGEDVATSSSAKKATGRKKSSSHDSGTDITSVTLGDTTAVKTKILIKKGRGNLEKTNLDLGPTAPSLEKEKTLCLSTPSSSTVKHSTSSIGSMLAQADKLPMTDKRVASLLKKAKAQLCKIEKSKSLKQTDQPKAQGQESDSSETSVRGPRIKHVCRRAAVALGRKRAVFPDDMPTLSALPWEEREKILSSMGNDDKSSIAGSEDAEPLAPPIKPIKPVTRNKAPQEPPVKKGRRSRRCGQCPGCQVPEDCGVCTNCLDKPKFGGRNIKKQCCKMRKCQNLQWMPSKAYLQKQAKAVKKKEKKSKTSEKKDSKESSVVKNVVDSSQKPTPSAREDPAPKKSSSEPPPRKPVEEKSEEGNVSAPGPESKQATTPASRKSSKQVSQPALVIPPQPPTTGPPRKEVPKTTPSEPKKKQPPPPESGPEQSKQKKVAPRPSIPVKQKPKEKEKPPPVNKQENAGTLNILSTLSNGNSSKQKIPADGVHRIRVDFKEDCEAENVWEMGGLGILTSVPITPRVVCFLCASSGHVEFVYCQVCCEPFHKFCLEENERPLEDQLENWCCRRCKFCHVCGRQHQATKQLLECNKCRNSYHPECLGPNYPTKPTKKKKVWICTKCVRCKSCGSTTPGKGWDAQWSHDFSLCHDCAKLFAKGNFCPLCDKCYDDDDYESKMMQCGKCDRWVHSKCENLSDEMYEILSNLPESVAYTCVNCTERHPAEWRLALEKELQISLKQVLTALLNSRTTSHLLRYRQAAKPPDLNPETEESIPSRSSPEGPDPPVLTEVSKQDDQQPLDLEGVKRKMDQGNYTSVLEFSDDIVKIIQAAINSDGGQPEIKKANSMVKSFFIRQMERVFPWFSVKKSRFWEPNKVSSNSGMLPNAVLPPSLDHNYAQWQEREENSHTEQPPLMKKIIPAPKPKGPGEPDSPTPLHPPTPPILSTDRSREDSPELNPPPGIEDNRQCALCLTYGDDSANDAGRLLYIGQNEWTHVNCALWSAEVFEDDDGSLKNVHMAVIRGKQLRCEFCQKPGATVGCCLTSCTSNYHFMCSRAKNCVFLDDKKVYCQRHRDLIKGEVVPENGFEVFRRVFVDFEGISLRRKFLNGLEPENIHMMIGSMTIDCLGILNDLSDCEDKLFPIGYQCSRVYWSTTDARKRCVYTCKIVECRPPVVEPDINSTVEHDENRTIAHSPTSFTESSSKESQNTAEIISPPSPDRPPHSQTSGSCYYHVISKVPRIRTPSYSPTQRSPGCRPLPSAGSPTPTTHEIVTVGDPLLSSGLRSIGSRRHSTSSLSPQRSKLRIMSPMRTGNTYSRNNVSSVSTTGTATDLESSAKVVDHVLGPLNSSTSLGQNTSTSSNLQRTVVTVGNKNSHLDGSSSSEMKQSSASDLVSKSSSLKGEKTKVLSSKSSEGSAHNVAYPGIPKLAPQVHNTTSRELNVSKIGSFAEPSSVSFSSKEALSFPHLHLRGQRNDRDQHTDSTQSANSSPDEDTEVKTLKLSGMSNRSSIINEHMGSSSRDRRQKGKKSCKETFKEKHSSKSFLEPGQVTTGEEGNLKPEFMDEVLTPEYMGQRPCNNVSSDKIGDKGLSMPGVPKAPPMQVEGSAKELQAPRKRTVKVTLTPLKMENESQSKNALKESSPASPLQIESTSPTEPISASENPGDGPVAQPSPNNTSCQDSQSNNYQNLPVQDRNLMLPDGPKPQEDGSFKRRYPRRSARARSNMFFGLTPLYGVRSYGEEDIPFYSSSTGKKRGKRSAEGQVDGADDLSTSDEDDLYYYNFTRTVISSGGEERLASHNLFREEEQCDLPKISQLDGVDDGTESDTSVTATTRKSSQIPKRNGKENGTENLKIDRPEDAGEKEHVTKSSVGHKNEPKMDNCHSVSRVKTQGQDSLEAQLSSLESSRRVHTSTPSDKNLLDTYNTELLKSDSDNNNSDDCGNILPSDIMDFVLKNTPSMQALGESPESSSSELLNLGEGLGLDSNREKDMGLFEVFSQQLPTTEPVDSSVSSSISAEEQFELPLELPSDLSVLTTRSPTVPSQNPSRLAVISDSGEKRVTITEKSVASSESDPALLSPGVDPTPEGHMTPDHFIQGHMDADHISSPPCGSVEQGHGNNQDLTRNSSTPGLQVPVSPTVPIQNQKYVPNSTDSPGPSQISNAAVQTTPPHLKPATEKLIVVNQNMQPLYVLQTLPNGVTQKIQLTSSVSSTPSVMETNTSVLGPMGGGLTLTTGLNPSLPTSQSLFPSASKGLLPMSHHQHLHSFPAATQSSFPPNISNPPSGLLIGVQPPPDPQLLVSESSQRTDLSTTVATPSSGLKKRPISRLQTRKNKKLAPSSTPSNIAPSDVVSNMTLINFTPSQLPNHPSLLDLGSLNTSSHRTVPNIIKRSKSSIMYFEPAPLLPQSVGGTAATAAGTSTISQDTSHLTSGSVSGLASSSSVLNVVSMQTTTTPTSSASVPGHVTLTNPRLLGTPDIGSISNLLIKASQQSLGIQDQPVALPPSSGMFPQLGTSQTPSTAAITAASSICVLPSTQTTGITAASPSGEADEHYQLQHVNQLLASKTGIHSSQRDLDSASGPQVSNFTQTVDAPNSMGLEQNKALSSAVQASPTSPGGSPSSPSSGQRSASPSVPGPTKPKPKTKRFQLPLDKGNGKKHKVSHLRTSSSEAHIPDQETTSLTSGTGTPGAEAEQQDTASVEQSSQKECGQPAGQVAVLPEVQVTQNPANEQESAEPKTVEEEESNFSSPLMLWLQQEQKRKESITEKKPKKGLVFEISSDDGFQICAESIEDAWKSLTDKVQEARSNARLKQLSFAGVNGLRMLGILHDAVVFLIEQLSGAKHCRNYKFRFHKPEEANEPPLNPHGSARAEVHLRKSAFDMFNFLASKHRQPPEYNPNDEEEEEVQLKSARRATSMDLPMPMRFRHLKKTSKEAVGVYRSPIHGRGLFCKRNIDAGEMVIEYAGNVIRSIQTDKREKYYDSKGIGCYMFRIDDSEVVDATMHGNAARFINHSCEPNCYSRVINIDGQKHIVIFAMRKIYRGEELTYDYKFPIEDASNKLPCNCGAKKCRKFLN
inactive: [1] 0.043 | [2] 0.09 | [3] -0.009 | [4] -0.025 | [5] 0.016

LPIN1 isoform 7 (UniProt Q14693)
inactive: [1] 0.053 | [2] -0.003 | [3] -0.053 | [4] 0.029 | [5] 0.194

METTL7A (UniProt Q9H8H3)
Sequence of UniProt Q9H8H3 (Q9H8H3 whole entry, looked up): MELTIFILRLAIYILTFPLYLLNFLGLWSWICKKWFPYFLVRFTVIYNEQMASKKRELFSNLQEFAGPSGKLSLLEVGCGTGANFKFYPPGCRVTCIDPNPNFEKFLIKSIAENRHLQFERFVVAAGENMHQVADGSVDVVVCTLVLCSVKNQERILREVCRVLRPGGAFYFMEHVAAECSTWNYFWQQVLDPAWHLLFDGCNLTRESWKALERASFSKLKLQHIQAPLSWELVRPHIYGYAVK
inactive: [1] 0.069 | [2] -0.059 | [3] -0.078 | [4] -0.008 | [5] -0.074

MIF (UniProt P14174)
Sequence of UniProt P14174 (P14174 whole entry, looked up): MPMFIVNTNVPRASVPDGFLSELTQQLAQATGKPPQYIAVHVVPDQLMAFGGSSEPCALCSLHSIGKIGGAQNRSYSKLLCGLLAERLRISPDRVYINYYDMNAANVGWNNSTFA
inactive: [1] 0.046 | [2] 0.022 | [3] -0.043 | [4] -0.013 | [5] -0.09
